These results are taken from PubChem BioAssay (NCATS).

Molecules are shown by their SMILES. Where “and” joins values, the source holds several entries; their conditions need not be identical. Identical values can stand only once. Records with an inconclusive call do not appear. Unmarked numbers belong to inactive results. Calls of active or inactive are those of the source. Unless noted, calls come from the whole dose curve; as a rule, active = well fitted curve in the direction sought with a large enough effect; inconclusive = small, poorly fitted or top-dose-only effect, or another doubt; inactive = no such curve, though single readings can be large; an effect the other way counts as inactive or inconclusive.

Test [1] in a line: Primary qHTS for small molecule stabilizers of the endoplasmic reticulum resident proteome: Secreted ER Calcium Modulated Protein (SERCaMP) assay (AID 1508630). Note: % is set by controls: 0 for no effect and ±100 for the full control effect. The method in brief: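 The SH-SY5Y reporter protocol was run at 3 concentrations up to 38.3 uM (primary) or 11 concentrations (follow-up): 16 h compound, 100 nM thapsigargin for 4 h, then extracellular luciferase luminescence.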
On the technique in general: qHTS replaces the single test concentration by a dilution series.

The nature of test [2]: A High-Content qHTS Against Drug Library for the Identification of Small Molecules that Inhibit DYT1 Early Onset Primary Dystonia-Associated Cell Pathology (AID 1645839; calls by dose curve; note: potency is the fitted concentration of half-maximal effect; for % pathology change, negative = correction: series mostly up to about 46 µM). The method in brief:
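Cells were seeded and left for 24 h, then dosed with compound alongside tetracycline induction of mutant EGFP-TorsinA. They were incubated for 48 h, fixed in 4% paraformaldehyde, permeabilized and imaged for mislocalization (%pathology) and cell count.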

Test [3] has as its target Cytochrome P450 2D6 (Homo sapiens) (UniProt P10635). The experiment in a line: Cytochrome P450 family 2 subfamily D member 6 (CYP2D6) small molecule antagonists: luciferase biochemical (cell-free) qHTS assay (AID 1645840; active = well fitted curve in the direction sought with a large enough effect in the repeat runs; an effect the other way counts as inactive or inconclusive; note: nearly all actives have a fitted effect of over 55% in size; note: potency is the fitted concentration of half-maximal effect). In short, it runs like this:
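P450-Glo CYP2D6 system: proluciferin substrate converted by enzyme to luciferin, read by luminescence proportional to activity. Enzyme-substrate mix with compound 10 min at room temperature, then NADPH regeneration 1 h before detection reagent.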

The target of test [4] is Cytochrome P450 2C9 (Homo sapiens) (UniProt P11712). Description: Cytochrome P450 family 2 subfamily C member 9 (CYP2C9) small molecule antagonists: luciferase biochemical (cell-free) qHTS assay (AID 1645842; active = well fitted curve in the direction sought with a large enough effect in the repeat runs; an effect the other way counts as inactive or inconclusive; note: nearly all actives have a fitted effect of over 55% in size; note: potency is the fitted concentration of half-maximal effect). In short, it runs like this:
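P450-Glo CYP2C9 system: proluciferin substrate with enzyme in mix containing 0.4% BSA, 10 min at room temperature, then NADPH regeneration solution added and incubated 1 h at 37C. Detection reagent stopped reaction; luminescence read after 20 min as RLU.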

The nature of test [5]: Primary qHTS for inhibitors of nuclear receptor binding SET domain protein 2 (NSD2) in an isogenic RCH-ACV NSD2 p.E1099K mutant (9B) (AID 1645876). Note: nearly all actives have a fitted effect of over 70% in size. Note: potency is the fitted concentration of half-maximal effect.
Test [6] deals with Cytochrome P450 3A4 (Homo sapiens) (UniProt P08684). Description: Cytochrome P450 family 3 subfamily A member 4 (CYP3A4) small molecule antagonists: luciferase qHTS assay (AID 1645841; active = well fitted curve in the direction sought with a large enough effect in the repeat runs; an effect the other way counts as inactive or inconclusive; note: nearly all actives have a fitted effect of over 45% in size). The method in brief:
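P450-Glo CYP3A4 enzyme with proluciferin substrate preincubated 10 min with compound at room temperature, then NADPH regeneration 1 h. Luciferin detection reagent added for 20 min; luminescence recorded. Ketoconazole positive control.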

Test [7] deals with N-terminal Xaa-Pro-Lys N-methyltransferase 1 (Homo sapiens) (UniProt Q9BV86). The experiment in a line: Confirmatory qHTS for Inhibitors of N-terminal methyltransferase 1 (NTMT1): MTaseGlo Assay (AID 1645874). Note: nearly all actives have a fitted effect of over 65% in size. Note: potency is the fitted concentration of half-maximal effect. In short, it runs like this:
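SPKRIA peptide at 1 uM was methylated by 125 nM NTMT1 using 100 uM SAM over 30 min at room temperature, following a 15 min compound preincubation. Product SAH was detected luminescently.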

Sequence of Cytochrome P450 2C9 (Homo sapiens) (P11712 whole entry, looked up): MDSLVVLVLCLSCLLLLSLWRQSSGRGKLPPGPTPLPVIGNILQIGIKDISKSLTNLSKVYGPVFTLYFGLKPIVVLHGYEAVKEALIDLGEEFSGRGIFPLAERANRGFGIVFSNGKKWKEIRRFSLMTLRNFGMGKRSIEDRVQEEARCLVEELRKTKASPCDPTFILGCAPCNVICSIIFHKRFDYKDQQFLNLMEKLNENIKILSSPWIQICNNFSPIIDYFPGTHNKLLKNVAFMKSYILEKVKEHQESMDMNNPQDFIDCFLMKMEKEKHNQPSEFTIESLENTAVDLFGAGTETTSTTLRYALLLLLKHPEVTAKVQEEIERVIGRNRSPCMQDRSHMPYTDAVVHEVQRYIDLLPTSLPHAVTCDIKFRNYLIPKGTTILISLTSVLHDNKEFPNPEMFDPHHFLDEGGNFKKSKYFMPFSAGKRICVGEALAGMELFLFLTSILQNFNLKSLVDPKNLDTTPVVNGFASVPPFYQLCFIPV
Sequence of Cytochrome P450 2D6 (Homo sapiens) (P10635 whole entry, looked up): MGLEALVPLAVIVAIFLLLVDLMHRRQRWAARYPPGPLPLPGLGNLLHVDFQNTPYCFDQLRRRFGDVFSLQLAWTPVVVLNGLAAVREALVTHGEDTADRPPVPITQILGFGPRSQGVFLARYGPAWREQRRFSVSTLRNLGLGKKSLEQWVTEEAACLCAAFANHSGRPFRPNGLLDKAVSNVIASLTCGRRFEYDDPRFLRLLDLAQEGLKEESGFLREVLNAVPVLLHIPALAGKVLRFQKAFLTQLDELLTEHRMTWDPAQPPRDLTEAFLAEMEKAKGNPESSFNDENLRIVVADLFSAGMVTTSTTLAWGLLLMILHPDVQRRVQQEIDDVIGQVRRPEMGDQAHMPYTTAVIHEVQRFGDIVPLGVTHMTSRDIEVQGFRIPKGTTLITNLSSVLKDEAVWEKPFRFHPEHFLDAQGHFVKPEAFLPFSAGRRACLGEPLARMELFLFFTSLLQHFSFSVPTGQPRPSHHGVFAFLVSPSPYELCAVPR
Sequence of N-terminal Xaa-Pro-Lys N-methyltransferase 1 (Homo sapiens) (Q9BV86 whole entry, looked up): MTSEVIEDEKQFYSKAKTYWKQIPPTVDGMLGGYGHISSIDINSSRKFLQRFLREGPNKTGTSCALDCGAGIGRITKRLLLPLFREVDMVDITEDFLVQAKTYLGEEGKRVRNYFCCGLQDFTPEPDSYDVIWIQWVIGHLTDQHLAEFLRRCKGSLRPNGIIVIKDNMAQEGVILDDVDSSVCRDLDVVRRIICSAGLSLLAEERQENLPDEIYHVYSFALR
Sequence of Cytochrome P450 3A4 (Homo sapiens) (P08684 whole entry, looked up): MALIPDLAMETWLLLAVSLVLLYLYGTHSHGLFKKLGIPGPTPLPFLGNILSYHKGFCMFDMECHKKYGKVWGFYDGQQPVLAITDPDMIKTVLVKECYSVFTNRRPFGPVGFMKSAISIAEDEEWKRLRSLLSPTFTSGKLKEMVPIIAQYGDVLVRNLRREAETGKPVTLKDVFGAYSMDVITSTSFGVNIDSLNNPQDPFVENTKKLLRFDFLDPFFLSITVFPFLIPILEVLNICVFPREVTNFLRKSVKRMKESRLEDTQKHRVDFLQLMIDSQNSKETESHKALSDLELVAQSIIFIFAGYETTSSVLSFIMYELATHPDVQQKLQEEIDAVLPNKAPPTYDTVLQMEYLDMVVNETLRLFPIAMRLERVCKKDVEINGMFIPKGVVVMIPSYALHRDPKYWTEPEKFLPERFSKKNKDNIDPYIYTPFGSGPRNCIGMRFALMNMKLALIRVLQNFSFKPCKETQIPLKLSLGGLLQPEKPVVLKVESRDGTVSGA

As for `COCC(=O)Nc1c(I)c(C(=O)NCC(O)CO)c(I)c(C(=O)N(C)CC(O)CO)c1I` (stereo not given), the outcome in test [1] was inactive. For the same molecule, the Potency entry in test [2], in test [3], in test [4] and in test [5] was “inactive” each time.

Turning to `CCc1cccc(CC)c1NC(=O)CN(CC(=O)O)CC(=O)O`, the outcome in test [1] was inactive. Besides, the Potency result in test [2], in test [3], in test [4] and in test [5] was “inactive” in each case.

Take `C=CCN1C[C@H](C(=O)N(CCCN(C)C)C(=O)NCC)C[C@@H]2c3cccc4[nH]cc(c34)C[C@H]21`: the outcome in test [1] was inactive. Moreover, the Potency result in test [2], in test [4] and in test [5] was “inactive” throughout. The Potency in test [3] was 1.55 µM (active).

`CC1CCc2cc(F)cc3c(=O)c(C(=O)O)cn1c23` (stereo not given): the result in test [1] was inactive. Moreover, in test [2], the % pathology change, negative = correction was -13.4% [at 9.22 µM]. Moreover, the Potency entry in test [3], in test [4] and in test [5] was “inactive” in each case.

As to `CC[N+](CC)(CC(=O)Nc1c(C)cccc1C)Cc1ccccc1`, in test [1], the outcome was inactive. Also, the Potency result in test [2], in test [4] and in test [5] was “inactive” each time.

As for `CCN(CC)CCOC(=O)C(c1ccccc1)c1ccccc1`, the result in test [1] was inactive. Moreover, the Potency entry in test [2] and in test [5] was “inactive” each time. Also, the Potency in test [3] was 1.95 µM (active).

`OC[C@@H](O)[C@@H](O)[C@H](O)[C@H](O)CO`: in test [1], the result was inactive. Further, the Potency result in test [2] and in test [4] was “inactive” throughout.

For the molecule `C/C(=C(\CCO)SS/C(CCO)=C(\C)N(C=O)Cc1cnc(C)nc1N)N(C=O)Cc1cnc(C)nc1N`, in test [1], the outcome was inactive. Further, the Potency result in test [2], in test [4] and in test [5] was “inactive” in each case.

For `COc1ccccc1OC(=O)Oc1ccccc1OC`, in test [1], the outcome was inactive. Also, the Potency result in test [2], in test [3] and in test [5] was “inactive” each time.

With `C[N+](C)(C)CC[N+]1(C)Cc2c(Cl)c(Cl)c(Cl)c(Cl)c2C1`, the outcome in test [1] was inactive. Also, the Potency entry in test [2] and in test [5] was “inactive” each time. The Potency in test [3] is 1.95 µM (active).

As for `CCOC(=O)c1cccnc1`, the outcome in test [1] was inactive. Besides, the Potency result in test [2], in test [3], in test [4] and in test [5] was “inactive” in each case.

Consider `O=c1[nH]c(=O)n([C@H]2C[C@H](O)[C@@H](CO)O2)cc1I`, for which the result in test [1] was inactive. Besides, the Potency result in test [2] and in test [3] was “inactive” each time. The Potency in test [5] is 3.35 µM (active) and 662 nM (active).

Consider `CC(=O)OCC(=O)[C@@]1(O)CC[C@H]2[C@@H]3CCC4=CC(=O)C=C[C@]4(C)[C@@]3(F)[C@@H](O)C[C@@]21C`, for which the outcome in test [1] was inactive. The Potency entry in test [2] and in test [4] was “inactive” in each case.

Consider `CC[C@H](C)[C@H](N)C(=O)O`, for which the result in test [1] was inactive. The Potency entry in test [2], in test [4] and in test [5] was “inactive” throughout.

In the case of `O=C1c2ccccc2S(=O)(=O)N1CCCCN1CCN(c2ncccn2)CC1`, the result in test [1] was inactive. In addition, the Potency result in test [2] and in test [5] was “inactive” throughout. For the same molecule, the Potency is 0.871 µM (active) in test [3] and 11 µM (active) in test [4].

`NS(=O)(=O)c1cc(-c2nn[nH]n2)c(NCc2cccs2)cc1Cl`: the outcome in test [1] was inactive. The Potency result in test [2], in test [3] and in test [5] was “inactive” throughout. In addition, the Potency in test [4] was 10.7 µM (active) and 19.5 µM (active).

With `CC1(c2ccccc2)OC(C(=O)O)=CC1=O` (stereo not given), the result in test [1] and in test [6] was inactive. For the same molecule, the Potency entry in test [2] and in test [4] was “inactive” throughout.

As to `C[C@@H]1CCC[C@H](C)N1`, in test [1], the outcome was inactive. In addition, the Potency entry in test [2], in test [3] and in test [5] was “inactive” each time.

Take `O=C(CCBr)N1CCN(C(=O)CCBr)CC1`: the outcome in test [1] was inactive. Besides, the Potency result in test [2], in test [4] and in test [5] was “inactive” each time.

`Cc1c(N(C)C)c(=O)n(-c2ccccc2)n1C`: in test [1], the outcome was inactive. The Potency entry in test [2], in test [3] and in test [5] was “inactive” each time.

Regarding `Cc1ccc(S(=O)(=O)NC(=O)NC2CCCCC2)cc1`, the outcome in test [1] was inactive. Moreover, the Potency result in test [2], in test [3] and in test [5] was “inactive” each time.

As to `Cc1cc(C)c(NC(=O)CN(CC(=O)O)CC(=O)O)c(C)c1Br`, the result in test [1] was inactive. Further, the Potency result in test [2], in test [4] and in test [5] was “inactive” each time.

`O=c1[nH]cnc2nc[nH]c12`: in test [1], the result was inactive. For the same molecule, the Potency result in test [2], in test [3], in test [7] and in test [5] was “inactive” throughout.

Take `CC(=O)NCc1c(I)c(NC(C)=O)c(I)c(C(=O)O)c1I`: in test [1], the result was inactive. In addition, the Potency entry in test [2], in test [4] and in test [5] was “inactive” in each case.

`CC(=O)OC[C@H]1O[C@@](COC(C)=O)(O[C@H]2O[C@H](COC(C)=O)[C@@H](OC(C)=O)[C@H](OC(C)=O)[C@H]2OC(C)=O)[C@@H](OC(C)=O)[C@@H]1OC(C)=O`: the result in test [1] was inactive. Besides, the Potency entry in test [2], in test [3] and in test [5] was “inactive” in each case.

Regarding `CCCCCCCCCCCCCCCCC(C(=O)O)C(O)(CC(=O)O)C(=O)O` (stereo not given), the result in test [1] was inactive. The Potency was 7.94 µM (active) in test [2] and 17 µM (active) in test [7]. In addition, the Potency result in test [4] was “inactive”.

Consider `CC1CC(OC(=O)c2ccccc2O)CC(C)(C)C1` (stereo not given), for which the result in test [1] was inactive. Besides, the Potency entry in test [2], in test [4] and in test [5] was “inactive” in each case.

`O[C@@H]1CO[C@H]2[C@@H]1OC[C@@H]2O`: the outcome in test [1] was inactive. Besides, the Potency entry in test [2], in test [4] and in test [5] was “inactive” each time.

As for `CCCCCCCC(=O)OCC(COC(=O)CCCCCCC)OC(=O)CCCCCCC`, the result in test [1] was inactive. For the same molecule, the Potency entry in test [2], in test [4] and in test [5] was “inactive” each time.

As for `CN(C/C=C/C#CC(C)(C)C)Cc1cccc2ccccc12`, the result in test [1] was inactive. In addition, the Potency result in test [2] and in test [5] was “inactive” in each case. For the same molecule, the Potency in test [3] was 0.0347 µM (active).

As for `CC(C)(C)C(=O)OCOC(=O)[C@@H]1N2C(=O)[C@@H](NC(=O)[C@H](N)c3ccccc3)[C@H]2SC1(C)C`, the result in test [1] was inactive. The Potency entry in test [2], in test [3] and in test [5] was “inactive” in each case.
